The results in this text go back to PubChem BioAssay (NCI).

A short description of experiment [1]: NCI Yeast Anticancer Drug Screen. Data for the rad50 strain (AID 155).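 Further: 0% = growth of vehicle-only cultures of the same strain.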 As to conditions: S. cerevisiae rad50 strain growth inhibition, hits give high values. In short, it runs like this:
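Yeast carrying a defined DNA repair defect were exposed to test compounds, and growth was compared with vehicle-treated controls to give percent inhibition.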

Experiment [2] is described as follows: NCI Yeast Anticancer Drug Screen. Data for the mec2-1 strain (AID 157). As to conditions: S. cerevisiae mec2-1 strain, hits give high values. In short, it runs like this:
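mec2-1 yeast strain, carrying an alteration in DNA damage repair or cell cycle control, was exposed to compounds; growth inhibition was measured relative to vehicle-treated controls.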

Experiment [3] can be described thus: NCI Yeast Anticancer Drug Screen. Data for the sgs1 mgt1 strain (AID 161).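 Further: 0% = growth of cultures given vehicle only.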 The settings on record: S. cerevisiae sgs1 mgt1 strain, hits give high values. Put shortly: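 Compounds are added to genetically altered yeast, and growth is compared with cultures given vehicle alone to give percent inhibition.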
Experiment [4] in a line: NCI Yeast Anticancer Drug Screen. Data for the cln2 rad14 strain (AID 165).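 Further: 0% = growth equal to vehicle treated cultures.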 As to conditions: S. cerevisiae cln2 rad14 strain, hits give high values. In short, it runs like this: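 Yeast carrying cln2 and rad14 alterations (cell cycle control and DNA damage repair) were exposed to compounds. Growth inhibition was measured against vehicle-treated controls.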
The nature of experiment [5]: NCI Yeast Anticancer Drug Screen. Data for the bub3 strain (AID 167). The settings on record: S. cerevisiae bub3 mutant strain, hits give high values. Put shortly: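 Compounds were applied to a genetically altered yeast strain carrying a cell-cycle control defect. Growth inhibition was scored against vehicle-treated controls.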
The nature of experiment [6]: NCI Yeast Anticancer Drug Screen. Data for the mlh1 rad18 strain (AID 175). The settings on record: S. cerevisiae mlh1 rad18 strain growth inhibition, hits give high values. In short, it runs like this:
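Growth inhibition of the yeast strain was measured after compound exposure and expressed relative to vehicle-treated controls. The strain carries defined defects in DNA damage repair.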

Where [7] appears, read: at 5.0 µM (retest, dose inferred, filed as 0.5).
Setting [8] is: at 50.0 µM (retest, dose inferred, filed as 5.0).

The panel holds about 79,000 compounds, 15% with a hit somewhere; the sample as a whole holds those more often. Values without a mark were called inactive. The source made the active and inactive calls. No stated cut-off is given here; in the data, active means growth inhibition above about 70%; inactive means the rest.

`CS/C(=N\N=C(/C)c1ccccn1)N1CCN(c2ccccn2)CC1`: the growth inhibition in experiment [1] (setting [7]) is 1%; in experiment [1] (setting [8]), 22%; in experiment [1] (at 50.0 µM) it was 98.1% (active); in experiment [2] (setting [7]), -1%; in experiment [2] (setting [8]), 14%; in experiment [2] (at 50.0 µM), 82.2% (active). Also, the growth inhibition is -1% in experiment [3] (setting [7]); 96% (active) in experiment [3] (setting [8]); 98.6% (active) in experiment [3] (at 50.0 µM); -5% in experiment [4] (setting [7]); 84% (active) in experiment [4] (setting [8]); 64.2% in experiment [4] (at 50.0 µM). Further, the growth inhibition in experiment [5] (setting [7]) is -7%; in experiment [5] (setting [8]), 94% (active); in experiment [5] (at 50.0 µM), 91.2% (active); in experiment [6] (setting [7]) it was -8%; in experiment [6] (setting [8]), 98% (active); in experiment [6] (at 50.0 µM), 87.5% (active).
Consider `CCCCNc1ccc(C(=O)OC2CCN(C)CC2)c(Cl)c1`, for which the growth inhibition in experiment [1] (setting [7]) was 99% (active); in experiment [1] (setting [8]), 96% (active); in experiment [1] (at 50.0 µM) it was 97% (active); in experiment [2] (setting [7]), 99% (active); in experiment [2] (setting [8]), 97% (active); in experiment [2] (at 50.0 µM), 94.5% (active). In addition, the growth inhibition in experiment [3] (setting [7]) was 99% (active); in experiment [3] (setting [8]), 98% (active); in experiment [3] (at 50.0 µM), 95.9% (active); in experiment [4] (setting [7]), 98% (active); in experiment [4] (setting [8]), 96% (active); in experiment [4] (at 50.0 µM), 84% (active). The growth inhibition in experiment [5] (setting [7]) was 99% (active); in experiment [5] (setting [8]), 97% (active); in experiment [5] (at 50.0 µM), 96.3% (active); in experiment [6] (setting [7]) it was 99% (active); in experiment [6] (setting [8]), 96% (active); in experiment [6] (at 50.0 µM), 92.8% (active).
In the case of `N#C/C(=C\NC(=S)C(N)=S)c1nc2ccccc2s1`, the growth inhibition was 21% in experiment [1] (setting [7]); 97% (active) in experiment [1] (setting [8]); 88.1% (active) in experiment [1] (at 50.0 µM); 28% in experiment [2] (setting [7]); 99% (active) in experiment [2] (setting [8]); 90.2% (active) in experiment [2] (at 50.0 µM). The growth inhibition is 7% in experiment [3] (setting [7]); 97% (active) in experiment [3] (setting [8]); 89.2% (active) in experiment [3] (at 50.0 µM); 30% in experiment [4] (setting [7]); 97% (active) in experiment [4] (setting [8]); 86.9% (active) in experiment [4] (at 50.0 µM). In addition, the growth inhibition in experiment [5] (setting [7]) was 22%; in experiment [5] (setting [8]), 98% (active); in experiment [5] (at 50.0 µM), 87.8% (active); in experiment [6] (setting [7]) it was 52%; in experiment [6] (setting [8]), 97% (active); in experiment [6] (at 50.0 µM), 85.5% (active).
Take `CCc1nc(N)nc(N)c1-c1ccc(NCCCCCCCCCCCCN)c([N+](=O)[O-])c1`: the growth inhibition was -18% in experiment [1] (setting [7]); 99% (active) in experiment [1] (setting [8]); 94.2% (active) in experiment [1] (at 50.0 µM); -11% in experiment [2] (setting [7]); 99% (active) in experiment [2] (setting [8]); 99.2% (active) in experiment [2] (at 50.0 µM). Moreover, the growth inhibition in experiment [3] (setting [7]) was -1%; in experiment [3] (setting [8]), 99% (active); in experiment [3] (at 50.0 µM), 40.4%; in experiment [4] (setting [7]), -24%; in experiment [4] (setting [8]) it was 98% (active); in experiment [4] (at 50.0 µM), 87% (active). Besides, the growth inhibition in experiment [5] (setting [7]) is -5%; in experiment [5] (setting [8]) it was 99% (active); in experiment [5] (at 50.0 µM), 98.5% (active); in experiment [6] (setting [7]) it was -19%; in experiment [6] (setting [8]), 99% (active); in experiment [6] (at 50.0 µM), 98.7% (active).
Regarding `COC12C=CC(CC1)c1c2c(O)c2ncccc2c1O` (stereo not given), the growth inhibition in experiment [1] (setting [7]) was -4%; in experiment [1] (setting [8]), 67%; in experiment [1] (at 50.0 µM), 78.6% (active); in experiment [2] (setting [7]), -3%; in experiment [2] (setting [8]) it was 40%; in experiment [2] (at 50.0 µM), 34.9%. Also, the growth inhibition in experiment [3] (setting [7]) was -5%; in experiment [3] (setting [8]), 47%; in experiment [3] (at 50.0 µM), 72.5% (active); in experiment [4] (setting [7]), -4%; in experiment [4] (setting [8]), 23%; in experiment [4] (at 50.0 µM), 21.9%. For the same molecule, the growth inhibition in experiment [5] (setting [7]) was 3%; in experiment [5] (setting [8]) it was 77% (active); in experiment [5] (at 50.0 µM), 90.3% (active); in experiment [6] (setting [7]) it was -6%; in experiment [6] (setting [8]) it was 52%; in experiment [6] (at 50.0 µM), 48.3%.
On to `C=C(C)C1CC2=C(O1)C(=O)c1ccccc1C2=O` (stereo not given), for which the growth inhibition is 8% in experiment [1] (setting [7]); 99% (active) in experiment [1] (setting [8]); 91.9% (active) in experiment [1] (at 50.0 µM); 0% in experiment [2] (setting [7]); 95% (active) in experiment [2] (setting [8]); 82.5% (active) in experiment [2] (at 50.0 µM). Further, the growth inhibition in experiment [3] (setting [7]) was 7%; in experiment [3] (setting [8]), 99% (active); in experiment [3] (at 50.0 µM) it was 73% (active); in experiment [4] (setting [7]), -9%; in experiment [4] (setting [8]) it was 37%; in experiment [4] (at 50.0 µM) it was 59.9%. The growth inhibition is 59% in experiment [5] (setting [7]); 96% (active) in experiment [5] (setting [8]); 93.1% (active) in experiment [5] (at 50.0 µM); 11% in experiment [6] (setting [7]); 98% (active) in experiment [6] (setting [8]); 89.8% (active) in experiment [6] (at 50.0 µM).
Consider `c1ccc(CCN(Cc2nc3ccccc3[nH]2)Cc2nc3ccccc3[nH]2)cc1`, for which the growth inhibition is 3% in experiment [1] (setting [7]); 90% (active) in experiment [1] (setting [8]); 94.7% (active) in experiment [1] (at 50.0 µM); -3% in experiment [2] (setting [7]); 92% (active) in experiment [2] (setting [8]); 93.2% (active) in experiment [2] (at 50.0 µM). Besides, the growth inhibition in experiment [3] (setting [7]) is -3%; in experiment [3] (setting [8]), 90% (active); in experiment [3] (at 50.0 µM) it was 96% (active); in experiment [4] (setting [7]) it was -12%; in experiment [4] (setting [8]), 93% (active); in experiment [4] (at 50.0 µM), 82.6% (active). Moreover, the growth inhibition in experiment [5] (setting [7]) was 0%; in experiment [5] (setting [8]) it was 95% (active); in experiment [5] (at 50.0 µM), 89.2% (active); in experiment [6] (setting [7]) it was -3%; in experiment [6] (setting [8]) it was 91% (active); in experiment [6] (at 50.0 µM) it was 95.5% (active).
As to `C=C1CC(C)(COc2ccc3c(C)c(Cl)c(=O)oc3c2)OC1=O` (stereo not given), the growth inhibition in experiment [1] (setting [7]) is 23%; in experiment [1] (setting [8]), 95% (active); in experiment [1] (at 50.0 µM) it was 80% (active); in experiment [2] (setting [7]), 2%; in experiment [2] (setting [8]) it was 97% (active); in experiment [2] (at 50.0 µM) it was 68.8%. For the same molecule, the growth inhibition in experiment [3] (setting [7]) is -2%; in experiment [3] (setting [8]), 95% (active); in experiment [3] (at 50.0 µM) it was 81% (active); in experiment [4] (setting [7]) it was -15%; in experiment [4] (setting [8]), 92% (active); in experiment [4] (at 50.0 µM), 76.8% (active). Further, the growth inhibition in experiment [5] (setting [7]) is 13%; in experiment [5] (setting [8]), 94% (active); in experiment [5] (at 50.0 µM), 85.8% (active); in experiment [6] (setting [7]), 8%; in experiment [6] (setting [8]), 97% (active); in experiment [6] (at 50.0 µM) it was 58.6%.
Turning to `O=C(C(=O)c1ccc(Cc2ccc(C(=O)C(=O)c3ccccc3)cc2)cc1)c1ccccc1`, the growth inhibition in experiment [1] (setting [7]) is -1%; in experiment [1] (setting [8]) it was -20%; in experiment [1] (at 50.0 µM) it was 6.45%; in experiment [2] (setting [7]), 0%; in experiment [2] (setting [8]), -4%; in experiment [2] (at 50.0 µM) it was 6.4%. The growth inhibition in experiment [3] (setting [7]) was 1%; in experiment [3] (setting [8]) it was 1%; in experiment [3] (at 50.0 µM) it was -15.6%; in experiment [4] (setting [7]) it was 3%; in experiment [4] (setting [8]), -17%; in experiment [4] (at 50.0 µM) it was 27.4%. The growth inhibition in experiment [5] (setting [7]) was 2%; in experiment [5] (setting [8]) it was -22%; in experiment [5] (at 50.0 µM), 0.8%; in experiment [6] (setting [7]), 2%; in experiment [6] (setting [8]), -17%; in experiment [6] (at 50.0 µM) it was 12.2%.
With `CC[C@]1(O)C[C@H]2[C@@H]3CCc4cc(OC)ccc4[C@H]3CC[C@]2(C)[C@H]1O`, the growth inhibition in experiment [1] (setting [7]) is -3%; in experiment [1] (setting [8]), 98% (active); in experiment [1] (at 50.0 µM), 46%; in experiment [2] (setting [7]), -6%; in experiment [2] (setting [8]) it was 98% (active); in experiment [2] (at 50.0 µM) it was 48.5%. Also, the growth inhibition in experiment [3] (setting [7]) is -4%; in experiment [3] (setting [8]), 98% (active); in experiment [3] (at 50.0 µM) it was 49.9%; in experiment [4] (setting [7]), -6%; in experiment [4] (setting [8]), 87% (active); in experiment [4] (at 50.0 µM) it was 68.9%. For the same molecule, the growth inhibition in experiment [5] (setting [7]) was 2%; in experiment [5] (setting [8]), 97% (active); in experiment [5] (at 50.0 µM) it was 49.8%; in experiment [6] (setting [7]) it was -4%; in experiment [6] (setting [8]) it was 99% (active); in experiment [6] (at 50.0 µM), 46.4%.
